Experimental data taken from PubChem BioAssay (NCI).
About 79,000 compounds went through this panel and 15% of them were active in at least one assay; those are over-represented in the sample as a whole. Unmarked numbers belong to inactive results. Calls of active or inactive are those of the source. No stated cut-off is given here; in the data, active means growth inhibition above about 70%; inactive means the rest.

Assay: NCI Yeast Anticancer Drug Screen. Data for the mgt1 strain (AID 153)
Conditions: S. cerevisiae mgt1 mutant growth inhibition, stronger effect = higher value
Method: Growth inhibition of yeast strains with defined genetic alterations is measured as a screen for potential anti-cancer activity. Selected strains with alterations in DNA damage repair or cell cycle control were exposed to compounds and growth inhibition was measured relative to vehicle treated controls. The strain used in this assay is mgt1

Compound | growth inhibition (at 1.2 µM) | growth inhibition (at 3.7 µM) | growth inhibition (at 11.0 µM) | growth inhibition (at 33.0 µM) | growth inhibition (at 100.0 µM)
CSC(=Nc1ccccc1)N(c1ccccc1)c1nc(=[N+](C)C)ss1 | 2% | 7% | 84% (active) | 98% (active) | 99% (active)
OC1CCCC2CCC[N-]C12.OC1CCCC2CCC[N-]C12.[O]=[V][OH] (stereo not given) | 24% | 88% (active) | 98% (active) | 97% (active) | 97% (active)
CCNCC(=O)O[C@]1(CC)C(=O)OCc2c1cc1n(c2=O)Cc2cc3ccccc3nc2-1 | 22% | 33% | 26% | 18% | 23%
CCCN(CCC)c1c([N+](=O)[O-])cc(S(N)(=O)=O)cc1[N+](=O)[O-] | -1% | 0% | -11% | 25% | -2%
CCOP(=S)(S)OCC.[Pd] | -2% | 17% | 68% | 82% (active) | 82% (active)
COC(=O)C1=C(C(=O)OC)C2OC1c1cc3ccccc3cc12 | 27% | 44% | 93% (active) | 99% (active) | 99% (active)
COC(=O)c1c(C)ccc2c(O)c3c(cc12)C(=O)c1c2c(cc(O)c1C3=O)C1(C)OC(C)(O2)C(O)C(N(C)C)C1O (stereo not given) | 0% | 10% | 23% | 95% (active) | 94% (active)
O=C1NC(=S)NC(=O)C1=Cc1ccc([N+](=O)[O-])o1 | 15% | 20% | 41% | 58% | 79% (active)
